Only a sample is shown.
aSyn UTR act: Activators via SNCA 5'UTR binding, MLPCN | alpha-synuclein 5'UTR reporter, activators screen | activity score, % (tested at 7.5 µM), hits read low | 7.1% of 300,000 active | AID 1814; in the data active = activity score below about -60%
* marks the source's active call; other numbers are inactive results.

SMILES	aSyn UTR act
O=C(Nc1ccc(Cl)cc1)N1CCc2ccccc2C1	-209*
COC(=O)c1ccc2c(=O)n3c(nc2c1)SCC(c1ccccc1)=N3	-112*
Cc1cc(N/C=C/C(=O)c2cccs2)ccc1F	-250*
Cc1ccc2nc(-c3ccc(SCC(=O)N4CCc5ccccc54)nc3)[nH]c2c1	-388*
CC(=O)Nc1nc(C)c(-c2csc(Nc3ccccn3)n2)s1	-114*
COC(=O)c1ccccc1OCCCOc1ccc(C=O)cc1OC	-107*
COc1ccc(C(=O)c2cc3cccc(OC)c3o2)cc1	-161*
C/C(=N\OC(=O)NC(C)C)c1sc(-c2ccccc2)nc1C	-141*
CSc1ncccc1C(=O)OCc1ccccc1	-66*
O=C(NCc1nnnn1-c1ccc(F)cc1)c1ccc([N+](=O)[O-])o1	-136*
O=C(Nc1ccccc1Br)c1cc(=O)c2ccccc2o1	-184*
COc1cccc(NC(=O)C(=O)NCC2CCCN2S(=O)(=O)c2ccccc2)c1 (stereo not drawn)	-216*
CC(=O)Nc1nc(C)c(-c2csc(Nc3cccc([N+](=O)[O-])c3)n2)s1	67
Cc1ccc(C(=O)/C=C/Nc2cccc([N+](=O)[O-])c2)o1	-167*
Cc1cc(C)c2c(CCl)cc(=O)oc2c1	91
O=C(Nc1ccc(OCc2ccccc2)cc1)c1cccs1	-158*
CCC(C)Nc1nc(N)c([N+](=O)[O-])c(Nc2ccccc2OC)n1 (stereo not drawn)	60
O=S(=O)(c1ccc(Cl)cc1)N1CCC(c2nc3ccccc3[nH]2)CC1	76
c1ccc2nc(-c3nc4ccccc4[nH]3)ccc2c1	74
CCOC(=O)N1CCc2c(sc(NC(=O)C3COc4ccccc4O3)c2C(N)=O)C1 (stereo not drawn)	-109*
Cc1ccccc1-c1nc(-c2ccc(NC(=O)c3ccc(Br)o3)cc2)no1	-199*
COc1ccc(C(=O)/C=C/c2ccc(F)cc2)c(OC(=O)c2ccc([N+](=O)[O-])cc2)c1	-122*
Cc1cccc(N=C2NN=C(c3ccc4c(c3)OCCO4)CS2)c1	-140*
CNC(=O)c1ccc(-c2nc(-c3ccccc3)cs2)cc1	-116*
CN1CCSc2ccc(C(=O)Nc3cc(F)ccc3F)cc21	-98*
SMILES	aSyn UTR act
O=C(O)CCC(=O)Nc1cccc2cccnc12	-114*
Cc1ccc(CNC(=O)Nc2ccc(Cl)cc2)cc1	-99*
CCOC(=O)c1ccc(NC(=O)c2cccc(S(=O)(=O)N3c4ccccc4CC3C)c2)s1 (stereo not drawn)	83
N#C/C(=C(/O)CN1CCCC1)c1nc(-c2ccccc2)cs1	-115*
COc1cccc(COc2ccc3c(C)cc(=O)oc3c2)c1	-164*
Cc1ccc(/C(O)=C2\C(=O)C(=O)N(Cc3cccnc3)C2c2ccccc2[N+](=O)[O-])cc1 (stereo not drawn)	-99*
Oc1oc(-c2ccccc2)nc1C=NCc1ccccc1	-133*
O=[N+]([O-])c1ccc(-c2ncc(-c3ccc(Br)cc3)o2)cc1	-195*
COc1ccc2cnn(-c3ccc(OC(F)(F)Cl)cc3)c(=O)c2c1OC	-70*
Cn1ncc(Br)c1C(=O)Nc1ccc(Br)cn1	-89*
O=C(COC(=O)CNC(=O)c1cccs1)Nc1ccccc1C(F)(F)F	-95*
CC(/C=N/NC(=O)c1ccncc1)=C\c1ccc(C(C)C)cc1	-146*
Cc1cc(N2CCCCCC2)nc2ccc(F)cc12	-64*
N#C/C(=C\c1cn(-c2ccccc2)nc1-c1cc2ccccc2o1)c1nc2ccccc2[nH]1	-106*
CCN(CC)Cc1c(NC(=O)c2ccccc2)sc(C)c1C	-87*
O=C(Nc1ccc2ncccc2c1)Nc1ccc2ncccc2c1	-179*
Cc1ccc(/C=N/NC(=O)Nc2ccccc2)o1	-80*
Cc1ccc(/C=N/NC(=S)N2CCOCC2)cc1	-85*
Cc1ccc(-c2cc3nc(C)cc(C)n3n2)cc1	-109*
Fc1cccc(F)c1CSc1nc2ccccc2[nH]1	-127*
CCCCOc1ccc(CSc2nc(C)[nH]c2[N+](=O)[O-])cc1[N+](=O)[O-]	-65*
Cc1ccc(NC(=O)c2ccc(OC(=S)N3CCOCC3)cc2)cc1	-75*
COc1cccc(NC(=O)COc2cc(O)c3c(c2)OC(C)(C)CC3=O)c1	-87*
Oc1c(Br)cc(C2N=C(c3ccccc3)NO2)cc1Br (stereo not drawn)	-65*
Cc1ccccc1C(=O)O/N=C(\N)c1cccc([N+](=O)[O-])c1	-275*
SMILES	aSyn UTR act
Cc1cccc(/C=C(\C(=O)C(=O)O)c2ccc3ccccc3n2)c1	-118*
CCOC(=O)c1cc2cc3ccccc3cc2[nH]1	-300*
O=C(NCc1ccccn1)C(=O)Nc1ccccc1	-150*
COc1cc2c(cc1NC(=O)CSc1nccn1C)oc1ccccc12	-229*
C=CCNC(=O)CCc1nnc(C2(c3ccc(Cl)cc3)CCC2)o1	-120*
COc1ccc(NCc2nnc(SCC(=O)Nc3cc(C)cc(C)c3)o2)cc1	-65*
Clc1ccc(-c2cn3c(n2)CCC3)cc1	-192*
N=C1SCC(=O)N1c1nc(-c2ccccc2)cs1	-159*
Cn1c(SCC(=O)NCC2CCCO2)ncc(C(=O)Nc2ccc(Cl)cc2)c1=O (stereo not drawn)	-72*
O=C(CSc1nc2ccccc2[nH]1)c1ccco1	-127*
CC(C)n1cc(/C=N/Nc2ccc(C(=O)O)cc2)c2ccccc21	-79*
CCCC(=O)Nc1ccc(N2CCCCC2)cc1	-116*
CC(=O)c1cccc(NC(=S)NC(=O)c2cccc(C)c2)c1	-145*
CC(=O)c1cc(C#N)c(SCc2ccc(F)cc2)nc1C	-98*
O=C(Nc1cc2c(cc1C(=O)O)OCCCO2)c1ccc(C(F)(F)F)cc1	-94*
O=C(NC(=S)Nc1ccc2cn[nH]c2c1)c1ccccc1	-173*
Fc1ccc(/C=C/c2nnc(-c3cccs3)o2)cc1	-129*
Nc1nccc(-c2ccc(-n3cnc4ccccc43)cc2)n1	-63*
c1ccc(-n2nnnc2Oc2ccc(-c3nnco3)cc2)cc1	-62*
Cc1cccc(CSc2nnc(-c3ccco3)n2C)c1	-70*
O=[N+]([O-])c1cc(/C=N/n2cnnc2)ccc1N1CCCC1	65
COc1ccc(NC(=O)c2coc(C)c2)cc1	-115*
Clc1ccc(N=NN2CCOCC2)cc1	-70*
CCOC(=O)c1c(-c2ccc(-c3ccccc3)cc2)csc1NC(=O)CNCCN(C)C	101
Cc1cc(SC(C)C(=O)NCC(=O)Nc2ccc(F)c(F)c2F)nc2ccccc12 (stereo not drawn)	46
SMILES	aSyn UTR act
CCOc1ccc(/C=C2\SC(=S)N(CCCC(=O)NCCCN3CCOCC3)C2=O)cc1	84
COc1ccc(N/C=C\C(=O)c2ccc(C)cc2)cc1OC	-84*
COc1ccc2c(c1)CC/C(=C\C=C\c1ccccc1)C2=O	-64*
CCOC(=O)c1ccc(NC(=O)N2CCc3ccccc32)cc1	-189*
CC1=NC(=O)C(N=Nc2cccc(O)c2)N1c1ccccc1 (stereo not drawn)	-260*
COc1ccc(C(=O)Nc2cccc(-c3nnc(-c4ccco4)o3)c2)cc1	-93*
C/C(=N\Nc1cccc([N+](=O)[O-])c1)c1cc(F)ccc1O	-131*
COC(=O)C1C(=O)c2c([nH]c(C(=O)OC3CCCCCC3)c2C)CC1C (stereo not drawn)	-115*
Cc1cc(C)nc(Nc2n[nH]c(-c3ccccc3Cl)n2)n1	-141*
O=C(Nc1ccc2c(c1)OCO2)c1n[nH]c(=O)c2ccccc12	-140*
CN(C)c1ccc(NC(=O)/C=C/c2ccccc2Cl)cc1	-161*
COc1ccc(C(=O)N=c2sc3ccccc3n2C)cc1	-193*
O=C(CSc1cccc[n+]1[O-])c1cc(Cl)ccc1Cl	-87*
COC(=O)c1ccc2[nH]c3c(c2c1)CC(C)CC3 (stereo not drawn)	-96*
Oc1ccc(Cl)cc1CNc1ccc(Br)cn1	-142*
COc1cccc(C(=O)NCCS(=O)(=O)NCCc2ccccc2)c1	-75*
COc1cc2c(cc1OC)CN(C(=O)c1cc3ccccc3oc1=O)CC2	-99*

Source: PubChem
